# Data as given in PubChem BioAssay AID651819 (National Center for Advancing Translational Sciences (NCATS), 2012).
# Among all 360,000 compounds or so, about 1,100 (0.31%) were called active. The sample holds actives, similar compounds and a random draw of the others, so the mix is not that of the screen. Values without a mark were called inactive. No stated cut-off is given here; in the data, active means activity change below about -30%; inactive means the rest.
# Test system: cytosolic chaperonin (CCT/TRiC complex)
# Experiment: High-Throughput Screening for Modulators of Cytosolic Chaperonin Activity
# Conditions: purified chaperonin ATPase assay, HTRF ADP detection, 30 min; stronger effect = lower value
# Excerpt: The eukaryotic chaperonin named TRiC (for TCP-1 ring complex), also called CCT (for chaperonin containing TCP1), is an essential and conserved chaperone required for the folding and activation of 10-15% of the proteins encoded by the human genome. […] Despite its central role in cellular folding, little is known about TRiC mechanism and mode of substrate binding. Currently, no specific TRiC inhibitors are available. Given the early promise of other chaperone-directed inhibitors as cancer therapeutics (e.g. HSP90 inhibitors), inhibitors of TRiC activity may also selectively target transformed cells and have potential use as therapeutics for cancer.
# To this end, a miniaturized assay was developed to screen against the Molecular Libraries Small Molecule Repository (MLSMR).
# NIH Chemical Genomics Center [NCGC]
# NIH Molecular Libraries Probe Centers Network [MLPCN]
# Assay Submitter (PI): Judith Frydman, Stanford University
# 1.5 uL/well TRiC enzyme suspended in buffer (30 mM TRIS pH7.4, 100 mM KCl, 5 mM MgCl2, 1 mM DTT) was added with BioRAPTR FRD dispenser at 40 nM or 20 nM (based on the enzymatic activity of used batches) final concentration to a white solid bottom medium binding 1536-well plate (Greiner Bio-One, Monroe, NC), and quickly spanned down. 23 nl/well of compound solutions in DMSO were added with a pintool transfer (Kalypsis, San Diego, CA) at a single 76 uM final concentration. Next, 1.5 µl/well ATP was dispensed with BioraptR at 10 uM final concentration after which the plates were incubated at 37 deg C for 30 min. HTRF(R) Transcreener(R) ADP (Cisbio US, Bedford, MA) detection reagents were prepared accordingly to the protocol and dispensed into the plate (1.5 uL/well each), incubated for 30 min at ambient temperature. Then, the plates were read using Envision reader with excitation at 330nm and emission at 615nm (Eu(3)-Cryptate donor signal) and 665nm (d2 acceptor signal). The ratio of […] was calculated for each well.
# On the % scale 0 is the no-effect control and ±100 the full control effect.
row,SMILES,activity change
1,O=C(CCn1nnc2ccccc21)OCC(=O)c1ccc([N+](=O)[O-])cc1,1.01%
2,Cc1ccc(S(=O)(=O)/N=C(/NC(=S)Nc2c(C)n(C)n(-c3ccccc3)c2=O)c2ccccc2)cc1,-1.68%
3,O=C(NCCc1ccc(Cl)cc1)C1CC(=O)N(C2CCCCC2)C1 (stereo unspecified),-0.359%
4,O=C(Nc1ccc(Cl)cc1)/C(=C1\CCCN1)[N+](=O)[O-],0.411%
5,CC1=C(C(=O)NC2CC(C)(C)Cc3c2cnn3-c2ccc(C)cc2)OCCO1 (stereo unspecified),-89.1% (active)
6,O=C(CSCc1c(Cl)cccc1Cl)NN1C(=O)c2ccccc2C1=O,-44% (active)
7,CC(C)C(NC(=O)C1CCC(C(C)(C)C)CC1)C(=O)NCCCN1CCCCC1 (stereo unspecified),0.128%
8,COC(=O)Nc1ncc(CN2C(=O)c3ccccc3C2=O)s1,-0.4%
9,O=C(NCCCN1CCOCC1)c1ccc2c(c1)N(Cc1cccc(F)c1)C(=O)c1ccccc1S2,-77.1% (active)
10,O=C(OCCN1CCOCC1)C1(c2ccccc2)CCCCC1,0.343%
11,CCOC(=O)CSc1ncc(-c2cccc(Cl)c2)cn1,-0.564%
12,COc1ccc(CC(=O)c2ccc(O)cc2O)cc1OC,-38.8% (active)
13,CCN1CCN(C(C(=O)NC2CCCC2)c2cc3c(cc2[N+](=O)[O-])OCO3)CC1 (stereo unspecified),-0.623%
14,O=C1CS(=O)CN1c1ccc(Oc2ccccc2)cc1 (stereo unspecified),-3.89%
15,C=CCN(N=Nc1cccc([N+](=O)[O-])c1)c1cccc([N+](=O)[O-])c1,-0.537%
16,Cc1cc(C(=O)NNC(=S)NC(C)c2ccccc2)cs1 (stereo unspecified),-0.958%
17,O=S1(=O)CC(N2CCN(c3ccccn3)CC2)CN1Cc1ccc(F)cc1 (stereo unspecified),-0.743%
18,COc1ccc2ccn(C)c2c1,1.51%
19,CN(C)C(=O)CCc1ccc2c3c([nH]c2c1)[C@]1(CCC2CCCC2)[C@@H](C(=O)N2CCOCC2)C[C@H](CC(=O)NCc2ccco2)C(=O)N1CC3,0.536%
20,CC1CCC2(CC1)NC(=O)N(CC(=O)c1cccn1C)C2=O (stereo unspecified),0.876%
21,CCc1c(C)nc(SCC(=O)NC2CCCC2)[nH]c1=O,-41.7% (active)

row,SMILES,activity change
1,O=C(CCN1C(=O)[C@@H]2Cc3ccccc3CN2C1=O)NCCc1ccccc1,-0.128%
2,O=C1N[C@H](Cc2ccccc2)C(=O)N[C@H]1Cc1cn(S(=O)(=O)c2ccccc2)c2ccccc12,-2.61%
3,Cc1cc(=O)oc2ccc(OCC(=O)O)cc12,-57.7% (active)
4,O=C(Nc1cccc(Cl)c1Cl)c1ccccc1NC(=O)C1CC=CCC1C(=O)O (stereo unspecified),1.29%
5,Cc1ccccc1CN1CCN(CC(=O)NCc2ccccn2)C1=O,0.386%
6,Cc1n[nH]c(=O)n1-c1ccc(Oc2ccccc2)cc1,-105% (active)
7,COc1ccc(CN2CCCC(CNC(=O)c3ccc(F)cc3)C2)cc1OC (stereo unspecified),-2.54%
8,O=C(Nc1ccncc1)c1cc(-c2ccccn2)nc2ccc(Br)cc12,-70.4% (active)
9,O=C(c1ccc(Cl)cc1)n1cnc2ccccc21,-0.842%
10,Nn1c(SCC(=O)Nc2ccc3c(c2)CCC3)nnc1C1CC1,-0.2%
11,Cc1ccc(-c2nc(CS(=O)(=O)CC(=O)NCc3ccc4c(c3)OCO4)c(C)o2)cc1,-39.8% (active)
12,CCOc1c2ccc(C(=O)NC3CCCc4ccccc43)cc2nn1CC (stereo unspecified),-6.07%
13,Cn1nc([N+](=O)[O-])nc1Sc1ccc(C(C)(C)C)cc1,-4.31%
14,O=C(CSC1=NS(=O)(=O)c2cc(F)ccc2N1)Nc1ccccc1F,0.641%
15,O=C(NCCC1CCCCN1S(=O)(=O)c1ccc(Cl)cc1)C(=O)NCc1ccco1 (stereo unspecified),2.22%
16,CC1(C(=O)Nc2cccc3cccnc23)CCN1C(=O)CCC1CCCC1 (stereo unspecified),1.06%
17,C/C(Cc1ccccc1)=N\NC(=O)CNC(=O)c1ccccc1Cl,0.921%
18,Cc1ccccc1NC(=O)C(C)c1ccc(-c2ccccc2)c(F)c1 (stereo unspecified),-2.15%
19,Cn1c(=O)c(=O)n(C)c2cc(S(=O)(=O)NCCc3ccccc3)ccc21,-5.22%
20,CN1CCN(c2ccncc2S(=O)(=O)N2CCCC2)CC1,-0.238%
21,COc1cc2nc(CN(C)Cc3ccc(F)cc3)[nH]c(=O)c2cc1OC,-1.05%

row,SMILES,activity change
1,CCCCC(CC)CNC(=O)CCCCn1c(=O)[nH]c2ccsc2c1=O (stereo unspecified),1.33%
2,COc1cccc(CC2(CO)CCN(Cc3cnc(-c4cccc(C)c4)nc3)CC2)c1,-1.28%
3,CSc1nc2ccccc2cc1/C=C(\C#N)c1ccc(Cl)cc1Cl,2.8%
4,COc1ccc(C(CC(=O)Nc2ccc(C)cc2)NC(=O)C(F)(F)F)cc1 (stereo unspecified),0.31%
5,Cc1onc(-c2c(F)cccc2Cl)c1C(=O)Nc1cccc(S(=O)(=O)N2CCCCC2)c1,-0.204%
6,CC(=O)Cn1ncc(N2CCOCC2)c(Br)c1=O,-7.2%
7,CCn1cc(C(=O)NCCO)c(=O)c2cc(F)c(N3CCN(C)CC3)cc21,-0.12%
8,CC(C)(C)CN1C(=O)C(=O)NC[C@H]1Cc1cccc2ccccc12,-2.37%
9,Cc1ccc(C2C(C#N)C(C#N)N3CCCN23)cc1 (stereo unspecified),0.118%
10,CC(C)(C)C(=O)NC1CC2CCCC(C1)N2C(=O)Nc1ccccc1F (stereo unspecified),-5.23%
11,CCOC(=O)CSc1ccccn1,-41% (active)
12,O=C(NCc1cccnc1)c1cnc2ccccc2n1,-37.4% (active)
13,COC(=O)c1ccc(Nc2ncnc3sccc23)cc1,-2.64%
14,O=C(Nc1ccccc1-c1nnn(CC(=O)N2CCCc3ccccc32)n1)c1cccc(Cl)c1,-0.628%
15,Cc1ccc(O)c(/C=N/NC(=O)COc2ccc3c(C)cc(=O)oc3c2)c1,2.07%
16,CCCc1nc2c(C)cc(-c3nc4ccccc4n3C)cc2n1Cc1ccc(-c2ccccc2C(=O)O)cc1,-0.702%
17,O=C1NC(c2ccccc2)=NC1(Nc1ccccn1)C(F)(F)F (stereo unspecified),-1.42%
18,O=C(CSCc1c(F)cccc1Cl)NCC1CCCO1 (stereo unspecified),-0.136%
19,Cc1nc2nc3c(cn2n1)C(=O)CC(c1ccccc1)C3 (stereo unspecified),-0.882%
